Results from article PMC5540273 (PLoS ONE, 2017).
“And” between values parts separate entries of the source, which are not always exact repeats. Identical values can stand only once. Like-named read-outs stand apart in the source and are kept apart here.

Tests used:
Details in all cases: n = 1
MKNK1 = system: MKNK1
MKNK2 = system: MKNK2
MLCK = system: T1, MLCK
T1 construct: gene MYLK3

MLK1 = system: T2, MLK1
T2 construct: gene MAP3K9

MLK2 = system: MLK2
MLK3 = system: MLK3
MRCKA = system: MRCKA
MRCKB = system: T3, MRCKB
T3 construct: gene CDC42BPB

MST1R = system: MST1R
MST1 = system: T4, MST1
T4 construct: gene STK4

[1] = concentration: 1 μM, replicates: in singlicate
[2] = concentration: 1 μM,replicates: in singlicate, 1 µM
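Further: KINOMEscan kinase panel screen.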

Nc1ncnc2[nH]c(-c3ccccc3)nc12 [AH5015]
%Inh (MKNK1; [1]): 0%
%Inh (MKNK2; [1]): 39%
%Inh (MLCK; [1]): 0%
%Inh (MLK1; [1]): 11%
%Inh (MLK2; [1]): 5%
%Inh (MLK3; [1]): 4%
%Inh (MRCKA; [1]): 0%
%Inh (MRCKB; [1]): 0%
%Inh (MST1R; [1]): 3%
%Inh (MST1; [1]): 100%

CCn1c(-c2cccnc2O)nc2cnccc21 [SB-736715]
%Inh (MKNK1; [1]): 17%
%Inh (MKNK2; [1]): 1%
%Inh (MLCK; [1]): 0%
%Inh (MLK1; [1]): 0%
%Inh (MLK2; [1]): 0%
%Inh (MLK3; [1]): 0%
%Inh (MRCKA; [1]): 4%
%Inh (MRCKB; [1]): 0%
%Inh (MST1R; [1]): 0%
%Inh (MST1; [1]): 0%

CC(=O)Nc1nc2cnc(Nc3cc(NC(=O)c4cccc(CCC#N)c4)ccc3C)nc2s1
%Inh (MKNK1; [1]): 3%
%Inh (MKNK2; [1]): 0%
%Inh (MLCK; [1]): 0%
%Inh (MLK1; [1]): 2%
%Inh (MLK2; [1]): 15%
%Inh (MLK3; [1]): 13%
%Inh (MRCKA; [1]): 0%
%Inh (MRCKB; [1]): 0%
%Inh (MST1R; [1]): 21%
%Inh (MST1; [1]): 5%

CSc1nn2c(=O)cc(N3CCOCC3)nc2n1Cc1cccc(C(F)(F)F)c1C [GSK2363608]
%Inh (MKNK1; [1]): 0%
%Inh (MKNK2; [2]): 11% and 6%
%Inh (MLCK; [2]): 0% and 11%
%Inh (MLK1; [1]): 0%
%Inh (MLK2; [1]): 0%
%Inh (MLK3; [2]): 17% and 0%
%Inh (MRCKA; [2]): 23% and 17%
%Inh (MRCKB; [2]): 0% and 5%
%Inh (MST1R; [2]): 35% and 48%
%Inh (MST1; [2]): 11% and 0%

COc1ccc(Nc2nccc(NCCNC(=O)Nc3ccccc3F)n2)cc1 [GSK1379901]
%Inh (MKNK1; [1]): 24%
%Inh (MKNK2; [1]): 13%
%Inh (MLCK; [1]): 0%
%Inh (MLK1; [1]): 0%
%Inh (MLK2; [1]): 0%
%Inh (MLK3; [1]): 25%
%Inh (MRCKA; [1]): 23%
%Inh (MRCKB; [1]): 0%
%Inh (MST1R; [1]): 16%
%Inh (MST1; [1]): 0%

Cn1ccc2ncnc(Oc3ccc(Nc4nc5ccccc5[nH]4)cc3)c21
%Inh (MKNK1; [1]): 0%
%Inh (MKNK2; [1]): 0%
%Inh (MLCK; [1]): 0%
%Inh (MLK1; [1]): 0%
%Inh (MLK2; [1]): 20%
%Inh (MLK3; [1]): 0%
%Inh (MRCKA; [1]): 0%
%Inh (MRCKB; [1]): 0%
%Inh (MST1R; [1]): 18%
%Inh (MST1; [1]): 8%

Nc1nc(-c2nccs2)c(-c2ccnc3ccccc23)s1 [GW693542]
%Inh (MKNK1; [1]): 11%
%Inh (MKNK2; [1]): 6%
%Inh (MLCK; [1]): 0%
%Inh (MLK1; [1]): 6%
%Inh (MLK2; [1]): 0%
%Inh (MLK3; [1]): 0%
%Inh (MRCKA; [1]): 12%
%Inh (MRCKB; [1]): 0%
%Inh (MST1R; [1]): 33%
%Inh (MST1; [1]): 2%

Cc1cc(N2Cc3ccccc3C2)nc(Nc2ccc(S(=O)(=O)N3CCOCC3)cc2)n1.Cl [GSK1669917]
%Inh (MKNK1; [1]): 0%
%Inh (MKNK2; [1]): 0%
%Inh (MLCK; [1]): 0%
%Inh (MLK1; [1]): 0%
%Inh (MLK2; [1]): 0%
%Inh (MLK3; [1]): 15%
%Inh (MRCKA; [1]): 1%
%Inh (MRCKB; [1]): 0%
%Inh (MST1R; [1]): 0%
%Inh (MST1; [1]): 0%

CN1C(=O)C(Nc2ccc(Cl)c(C(=O)O)c2)=C(c2ccc(Cl)cc2)C1=O [SB-404290]
%Inh (MKNK1; [1]): 0%
%Inh (MKNK2; [1]): 10%
%Inh (MLCK; [1]): 0%
%Inh (MLK1; [1]): 0%
%Inh (MLK2; [1]): 0%
%Inh (MLK3; [1]): 4%
%Inh (MRCKA; [1]): 13%
%Inh (MRCKB; [1]): 0%
%Inh (MST1R; [1]): 19%
%Inh (MST1; [1]): 12%

Cl.O=C(Nc1cccc(-c2nn3ncccc3c2-c2ccnc(Nc3cccnc3)n2)c1)c1c(F)cccc1F [GSK312879]
%Inh (MKNK1; [1]): 0%
%Inh (MKNK2; [1]): 30%
%Inh (MLCK; [1]): 0%
%Inh (MLK1; [1]): 0%
%Inh (MLK2; [1]): 31%
%Inh (MLK3; [1]): 1%
%Inh (MRCKA; [1]): 1%
%Inh (MRCKB; [1]): 8%
%Inh (MST1R; [1]): 26%
%Inh (MST1; [1]): 17%

COc1ccc(Nc2nccc(-c3cccc(NC(=O)c4cc5cc(F)ccc5[nH]4)c3)n2)cc1 [GSK1229782]
%Inh (MKNK1; [1]): 26%
%Inh (MKNK2; [1]): 0%
%Inh (MLCK; [1]): 9%
%Inh (MLK1; [1]): 5%
%Inh (MLK2; [1]): 20%
%Inh (MLK3; [1]): 34%
%Inh (MRCKA; [1]): 27%
%Inh (MRCKB; [1]): 2%
%Inh (MST1R; [1]): 31%
%Inh (MST1; [1]): 16%

CS(=O)(=O)c1ccc(-c2nc3n(c2-c2ccncc2)CCC3)cc1 [SKF-105942]
%Inh (MKNK1; [1]): 9%
%Inh (MKNK2; [1]): 6%
%Inh (MLCK; [1]): 0%
%Inh (MLK1; [1]): 0%
%Inh (MLK2; [1]): 0%
%Inh (MLK3; [1]): 1%
%Inh (MRCKA; [1]): 14%
%Inh (MRCKB; [1]): 2%
%Inh (MST1R; [1]): 19%
%Inh (MST1; [1]): 0%

Cc1c(O)cccc1Nc1ccnc2ccc(C(F)(F)F)cc12.Cl [GW466413]
%Inh (MKNK1; [1]): 0%
%Inh (MKNK2; [1]): 1%
%Inh (MLCK; [1]): 1%
%Inh (MLK1; [1]): 0%
%Inh (MLK2; [1]): 0%
%Inh (MLK3; [1]): 4%
%Inh (MRCKA; [1]): 0%
%Inh (MRCKB; [1]): 0%
%Inh (MST1R; [1]): 0%
%Inh (MST1; [1]): 0%

CCCc1ccc(S(=O)(=O)NC2CCN(c3ccnc(Nc4ccc(F)cc4)n3)C2)cc1 (stereo not drawn) [GSK1379715]
%Inh (MKNK1; [1]): 0%
%Inh (MKNK2; [1]): 8%
%Inh (MLCK; [1]): 0%
%Inh (MLK1; [1]): 0%
%Inh (MLK2; [1]): 0%
%Inh (MLK3; [1]): 0%
%Inh (MRCKA; [1]): 12%
%Inh (MRCKB; [1]): 0%
%Inh (MST1R; [1]): 7%
%Inh (MST1; [1]): 0%

Fc1cc(Cl)ccc1Nc1ccnc2cc(I)ccc12 [GW551191]
%Inh (MKNK1; [1]): 0%
%Inh (MKNK2; [1]): 18%
%Inh (MLCK; [1]): 2%
%Inh (MLK1; [1]): 0%
%Inh (MLK2; [1]): 0%
%Inh (MLK3; [1]): 0%
%Inh (MRCKA; [1]): 16%
%Inh (MRCKB; [1]): 0%
%Inh (MST1R; [1]): 82%
%Inh (MST1; [1]): 0%

Cl.NC(=O)c1cccc(Nc2nccc(Nc3ccc(Oc4cccc(Cl)c4)c(Cl)c3)n2)c1 [GW659008]
%Inh (MKNK1; [1]): 8%
%Inh (MKNK2; [1]): 4%
%Inh (MLCK; [1]): 0%
%Inh (MLK1; [1]): 0%
%Inh (MLK2; [1]): 33%
%Inh (MLK3; [1]): 0%
%Inh (MRCKA; [1]): 26%
%Inh (MRCKB; [1]): 0%
%Inh (MST1R; [1]): 0%
%Inh (MST1; [1]): 15%

Cc1ccc(NC(=O)Nc2cccc(C(F)(F)F)c2)cc1 [GSK955403]
%Inh (MKNK1; 1 µM): 0%
%Inh (MKNK2; 1 µM): 30%
%Inh (MLCK; 1 µM): 0%
%Inh (MLK1; 1 µM): 0%
%Inh (MLK2; 1 µM): 13%
%Inh (MLK3; 1 µM): 6%
%Inh (MRCKA; 1 µM): 0%
%Inh (MRCKB; 1 µM): 0%
%Inh (MST1R; 1 µM): 0%
%Inh (MST1; 1 µM): 0%

COc1cc(Nc2nccc(N3CCC(NC(=O)Nc4cc(C)ccc4C)C3)n2)cc(OC)c1OC (stereo not drawn) [GSK1379762]
%Inh (MKNK1; [1]): 9%
%Inh (MKNK2; [1]): 37%
%Inh (MLCK; [1]): 0%
%Inh (MLK1; [1]): 25%
%Inh (MLK2; [1]): 4%
%Inh (MLK3; [1]): 23%
%Inh (MRCKA; [1]): 0%
%Inh (MRCKB; [1]): 0%
%Inh (MST1R; [1]): 52%
%Inh (MST1; [1]): 13%
